Measurements from PubChem BioAssay AID1662 (Broad Institute, 2009).
Values joined by “and” are separate entries in the source; they are usually repeats but may differ in a detail not shown here. Equal values may be shown once. Hit rate of the full screen: of about 300,000 compounds, about 4,000 (1.3%) were called active. Shown is part of a subset that was picked to be rich in actives. Unmarked numbers belong to inactive results.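 How the source made its calls: active means mean replicate score, as percent of positive control median, at least 50; inconclusive means mean below 50 but one replicate at or above 50; inactive means mean and every replicate below 50.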

Assay: kanamycin survival loss of SKKanGAS strain – BacTiter-Glo luminescence, streptokinase expression inhibitor project, primary screen (AID 1662);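 further: strain carries kanamycin resistance gene driven by streptokinase promoter and grows in 40 µg/ml kanamycin; loss of luminescence reflects streptokinase promoter inhibition or plain growth inhibition; 0% = median of DMSO wells and 100% = positive control at its reference dose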
Details: S. pyogenes SKKanGAS, kanamycin growth, 6 h, at 7.5 µM, hits give high values
For CCOP(=O)(OCC)C(Nc1cccc(C)c1)c1ccc(F)cc1 (centres undefined), the inhibition was -2.54%.
With COc1c(O)cc2oc(-c3ccc(O)c(O)c3)cc(=O)c2c1O the inhibition was 3.54%.
Compound Cc1ccc(CSc2nc(-c3ccccc3)c(C#N)c(=O)[nH]2)cc1 has an inhibition of 43.6%.
For O=C(CSc1nc(Nc2ccccc2)nc(N2CCOCC2)n1)Nc1cc(Cl)ccc1O, the inhibition was 78.3% (active).
For COc1cc(N/C=C2\CC(=O)NC(C)=C2C#N)cc(OC)c1OC, the inhibition was -0.282%.
In the case of Cc1cccc(N(CC(=O)N=Nc2c(O)[nH]c3ccccc23)S(C)(=O)=O)c1C, the inhibition is reported as 15.7%.
In the case of CC(Oc1ccc2ccccc2c1)C(=O)NNC(=S)NC(=O)c1ccco1 (centres undefined), the inhibition is reported as 128% (active).
O=C(Nc1ccccc1)N1CCN(C(=O)Nc2ccccc2)CC1 gave an inhibition of 3.57%.
CCOC(=O)NNc1cc(C(F)(F)F)ccn1 gave an inhibition of 0.731%.
Work on COc1ccc(N=Nc2ccc(O)c(P(=O)(c3ccccc3)c3ccccc3)c2)cc1 yielded an inhibition of 41.2%.
With Cc1ccc(-c2csc(NNC(=O)c3ccccc3)n2)cc1 the inhibition was 55.1% (active).
With CCc1nnc(NC(=O)C2CC(=O)N(c3ccc4c(c3)OCCO4)C2)s1 (centres undefined) the inhibition was -3.71%.
For O=C(CN(CC1CCCO1)C(=O)CNS(=O)(=O)c1ccc(Cl)cc1)NCc1ccccc1 (centres undefined), the inhibition was -3.12%.
With CC(C)=CCCC1(C)C=Cc2c(ccc3c2[nH]c2cc(O)c(C)cc23)O1 (centres undefined) the inhibition was 112% (active).
For O=C(CCN1C(=O)[C@@H]2Cc3ccccc3CN2C1=O)NCc1ccccc1, the inhibition was -1.78%.
Compound C=CCNc1nc(N)c([N+](=O)[O-])c(NC2CCCCC2)n1 has an inhibition of 6.03%.
Work on COc1ccc(/C=N/NC(=O)C2CC2)c(OC)c1OC yielded an inhibition of 14.5%.
With COc1cccc(NC(=O)C2C(c3ccccc3)C2(Cl)Cl)c1 (centres undefined) the inhibition was 31.8%.
In the case of O=C(COC(=O)c1cccc(Br)c1)Nc1cccc2c1C(=O)c1ccccc1C2=O, the inhibition is reported as -1.24%.
In the case of c1ccc(NCc2cccc3ccccc23)nc1, the inhibition is reported as 22.8%.
With O=C(N/N=C/c1ccc([N+](=O)[O-])o1)c1cn(-c2ccccc2)nc1-c1ccc(F)cc1 the inhibition was 85.5% (active).
For COc1ccc(Cl)cc1C(=O)NNC(=S)NC1CCCC1, the inhibition was -3.8%.
Compound COc1ccccc1N1CCN(C(=O)CCS(=O)(=O)c2ccc3c(c2)NC(=O)C(C)S3)CC1 (centres undefined) has an inhibition of -2.2%.
Compound CS(=O)(=O)c1ccc2nnn(OCC(=O)Nc3cccc(C#N)c3)c2c1 has an inhibition of -3.98%.
Cc1cccc([C@@H]2[C@@H]3C(=O)N(C)C(=O)[C@@H]3[C@@H]3C(=O)Nc4ccccc4C(=O)N23)c1 gave an inhibition of 1.01%.
For COc1ccc(-c2n[nH]c(C)c2-c2ccccc2OC)c(O)c1, the inhibition was 1.39%.
With CN(C)CCCN1C(=O)CSC1c1ccc([N+](=O)[O-])cc1 (centres undefined) the inhibition was 2.76%.
Compound CN(C)CCCNC(=S)N1CCN(c2nc(-c3ccccc3)cs2)CC1 has an inhibition of -0.915%.
In the case of Cc1[nH]n(-c2cccc(Cl)c2)c(=O)c1/C=N/n1c(C)nc2ccccc2c1=O, the inhibition is reported as 79.2% (active).
In the case of Cc1ccc(C(CNC(=O)Nc2cccc(C)c2)N2CCN(C)CC2)cc1 (centres undefined), the inhibition is reported as -5.31%.
For O=C1NC(=Nc2ccc(Cl)cc2)SC1Cc1cccc(Cl)c1Cl (centres undefined), the inhibition was 61.1% (active).
In the case of CCCC(=O)Nc1nc2ccc(NC(=O)c3c(F)c(F)c(OC)c(F)c3F)cc2s1, the inhibition is reported as 71.5% (active).
With COc1cc(NS(=O)(=O)c2ccc3ccccc3c2)c2ncccc2c1 the inhibition was 85% (active).
For O=C(Nc1ccccc1Cl)/C(Cl)=C(\Cl)S(=O)c1ccccc1 (centres undefined), the inhibition was 75.1% (active).
Work on O=C(CCc1ccccc1)NNC(=O)COc1ccc(Cl)cc1 yielded an inhibition of 5.54%.
In the case of Cc1nn(-c2ccccn2)c2c1C(c1ccncc1)C1=C(CC(C)(C)CC1=O)N2 (centres undefined), the inhibition is reported as -3.06%.
Compound O=C(NCc1ccncc1)C1CCCN(S(=O)(=O)c2ccc(Br)cc2)C1 (centres undefined) has an inhibition of 3.53%.
CCCC(=O)Nc1nc2ccc(NC(=O)c3cccnc3)cc2s1 gave an inhibition of -13.3%.
For CSc1ncccc1C(=O)NCc1ccccc1Cl, the inhibition was -1.26%.
For CCn1c(NC(=O)c2nn(C)cc2Br)nc2ccccc21, the inhibition was -1.42%.
For COc1nc(NC2CCCCC2)nc(N2CCCCCC2)n1, the inhibition was 75.9% (active).
In the case of CCc1nn(CCCN2CCN(c3cccc(Cl)c3)CC2)c(=O)n1CCOc1ccccc1, the inhibition is reported as -2.67% and -3.29%.
Cc1cc(OC(C)C(=O)NC2CC(C)(C)NC(C)(C)C2)c2c(C)cc(=O)oc2c1 (centres undefined) gave an inhibition of 2.79%.
Compound C/C(CC(C)C)=N\Oc1nc(C)cc(C)n1 has an inhibition of -4.06%.
For COc1ccc(C(=O)O)cc1S(=O)(=O)NCc1cccnc1, the inhibition was 0.329%.
O=C(Nc1cccc(Cl)c1)c1cncn1-c1ccc(F)cc1 showed an inhibition of -0.257%.
Work on CN(c1ccccc1)S(=O)(=O)c1cc(C(=O)OCC(=O)N2CCN(C(=O)c3ccco3)CC2)ccc1Cl yielded an inhibition of -0.977%.
In the case of Cc1ccc2nc(-c3ccncc3)cc(C(=O)Nc3ccncc3)c2c1, the inhibition is reported as 1.9%.
For C/C(=N\NC(=O)c1ccc(C)cc1)C1C(=O)c2ccccc2C1=O, the inhibition was 52.3% (active).
With Cc1noc(C)c1C(=O)N(CC(=O)NC1CCCC1)Cc1ccccc1F the inhibition was 2.6%.
For CCOc1ccc2nc(NC(=O)c3cc([N+](=O)[O-])ccc3N3CCOCC3)sc2c1, the inhibition was 50.1% (active).
For Cc1cccc(-n2nc3c(c2NC(=O)c2cc4ccccc4o2)CS(=O)(=O)C3)c1, the inhibition was 1.09%.
In the case of Cc1ccc(SCc2c(C(=O)N/N=C/c3cccnc3)nnn2-c2nonc2N)cc1, the inhibition is reported as 3.15%.
Work on C[C@@H]1CC[C@]2(O[C@@H](CCO)C[C@H](O)[C@H]2O)O1 yielded an inhibition of -1.49%.
Compound O=C(NC1CC1)c1ccc(-c2ccccc2)cc1 has an inhibition of 1.81%.
COc1ccccc1OCCNc1cc(N2CCOCC2)ccc1[N+](=O)[O-] showed an inhibition of -5.71%.
In the case of CCC(=O)Nc1nc2ccccc2n1Cc1ccccc1C, the inhibition is reported as 61.8% (active).
Compound CCC(NC(=O)C1CCCC1)c1ccc(C)cc1 (centres undefined) has an inhibition of 5.2%.
CCOCCCNC(=O)C(NC(=O)c1ccc(=O)[nH]c1)c1ccc(Cl)cc1 (centres undefined) showed an inhibition of -3.58%.
With CCOC(=O)/C(C#N)=C/c1cn(CCC(=O)O)nc1-c1ccc(Br)cc1 the inhibition was -0.784%.
For Cc1ccc(NS(=O)(=O)c2ccc(C)c(NC(=O)COc3ccc4ccccc4c3)c2)c(C)c1, the inhibition was 29.6%.
For Cc1cccc([C@@H]2[C@@H]3C(=O)N(Cc4ccccc4)C(=O)[C@@H]3[C@]3(Cc4ccc(Cl)cc4)C(=O)N(c4cccc(Cl)c4)C(=O)N23)c1, the inhibition was -2.38%.
In the case of O=C(O)c1ccc(Cn2c(=S)[nH]c3cc(Cl)ccc3c2=O)cc1, the inhibition is reported as 9.12%.
Compound CCOc1ccc(NC(=O)NNC(=O)c2ccc(Cl)cc2Cl)cc1 has an inhibition of -4.81%.
Compound CCc1nc2ccc(C(=O)N3CCN(c4cccc(Cl)c4)CC3)cc2nc1CC has an inhibition of 7.12%.
With COc1ccc(NC(=O)CS(=O)(=O)c2ccccc2)cc1 the inhibition was -4.25%.
COc1ccc(S(=O)(=O)NCc2cccnc2)cc1NC(=O)c1ccc(C)cc1 gave an inhibition of -12.6%.
In the case of COc1cccc(N2CC(NS(=O)(=O)c3ccc(Cl)cc3)CC2=O)c1 (centres undefined), the inhibition is reported as 3.83%.
Compound CCCCN(CC)C(=S)Nc1ccc2nc3n(c(=O)c2c1)CCCCC3 has an inhibition of 2.4%.
Compound O=C(N/N=C/c1ccc([N+](=O)[O-])o1)c1cccc(S(=O)(=O)N2CCOCC2)c1 has an inhibition of 5.79%.
With Cc1cccc(NC(=S)Nc2ccc(Cl)c(Cl)c2)c1 the inhibition was 82% (active).
CS(=O)(=O)N1CCN(CC(=O)NC2CCCC2)CC1 gave an inhibition of -2.39%.
Work on Nc1cccc2c1C(=O)N(Cc1nnc(-c3ccccc3Br)o1)C2=O yielded an inhibition of -13.7%.
For Cc1cc(C)c(NC(=O)c2oc3ccccc3c2COc2ccccc2)c(C)c1, the inhibition was 58.7% (active).
With COc1ccc(CC(=O)N/N=C/c2cc([N+](=O)[O-])cc(Br)c2O)cc1 the inhibition was 61.6% (active).
In the case of Cc1ccc(C)c(C(C)NC(=O)C2CCCO2)c1 (centres undefined), the inhibition is reported as 1.89%.
Compound Cc1cc(C)c(NC(=O)C[N+](C)(C)CC(O)COc2cccc3ccccc23)c(C)c1 (centres undefined) has an inhibition of 29%.
For O=C(O)/C=C/c1cn(Cc2ccccc2)nc1-c1cccs1, the inhibition was 8.13%.
For COc1cc2c(cc1OC)C(c1cccc([N+](=O)[O-])c1)=NCC2, the inhibition was -3.25%.
For O=C(O)CCn1cc(/C=C/C(=O)c2ccc(Cl)cc2)c(-c2cccc(Br)c2)n1, the inhibition was 63.3% (active).
For CCOc1ccc2[nH]c(=O)c(CN(CCCO)S(=O)(=O)c3ccc(F)cc3)cc2c1, the inhibition was 0.803%.
CO/N=C(\C(=O)N[C@@H]1C(=O)N2C(C(=O)O)=C(COC(C)=O)CS[C@H]12)c1csc(N)n1 (stereo in doubt) showed an inhibition of 33%.
Cc1cc(NC(=O)CSc2nc3cc(Cl)ccc3c(=O)n2Cc2ccco2)no1 showed an inhibition of 1.74%.
Work on N#C/C(=C(\O)C(F)(F)F)c1nnc2n1CCCCC2 yielded an inhibition of 7.62%.
COc1cc(C=O)ccc1Oc1nnnn1-c1ccccc1 showed an inhibition of 24.2%.
In the case of CC1(C)Cc2c(sc(NC(=O)C(=O)NCC3CCCO3)c2C(=O)O)CO1 (centres undefined), the inhibition is reported as 2.62%.
O=C(Nc1nc2ccccc2s1)c1ccc2c(c1)OCO2 gave an inhibition of -10.7%.
For N#Cc1c(-c2cccs2)nc(SCC(=O)c2ccc(Br)cc2)[nH]c1=O, the inhibition was 55.8% (active).
With Cc1ccc(CNC(=O)CCN2C(=O)[C@@H]3Cc4ccccc4CN3C2=O)cc1 the inhibition was 4.22%.
